# Measured values from PubChem BioAssay (NCI).
# The panel holds about 79,000 compounds, 15% with a hit somewhere; the sample as a whole holds those more often. A number with no mark means an inactive call. Active and inactive are the calls of the source. No stated cut-off is given here; in the data, active means growth inhibition above about 70%; inactive means the rest.
# Key:
# [1] = NCI Yeast Anticancer Drug Screen. Data for the rad52 strain (AID 147);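 further: 0% = growth of vehicle-treated control cultures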; conditions: S. cerevisiae rad52 mutant growth inhibition, hits give high values
# In short: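 Screen used a yeast mutant impaired in DNA repair. After compound exposure, growth was measured. Values reflect inhibition compared with vehicle-treated cells.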
# [2] = NCI Yeast Anticancer Drug Screen. Data for the wt1 strain (AID 149);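 further: 0% = growth of vehicle-treated wt1 cultures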; conditions: S. cerevisiae wt1 strain (SPY 50644) growth inhibition, hits give high values
# In short: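 Using yeast strain wt1, compound-induced growth inhibition was determined against vehicle-treated cultures.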
# [3] = NCI Yeast Anticancer Drug Screen. Data for the rad50EPP+ strain (AID 151);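 further: 0% = growth of vehicle-treated control cultures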; conditions: S. cerevisiae rad50 mutant strain, hits give high values
# In short: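 Exposing the rad50EPP+ strain to each compound, growth was compared with vehicle-only cultures to give inhibition.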
# [4] = NCI Yeast Anticancer Drug Screen. Data for the mgt1 strain (AID 153); conditions: S. cerevisiae mgt1 mutant growth inhibition, hits give high values
# In short: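 Genetically defined yeast (mgt1) treated with compound; inhibition of growth expressed against vehicle-treated controls.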
# [5] = NCI Yeast Anticancer Drug Screen. Data for the rad50 strain (AID 155);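 further: 0% = growth of vehicle-only cultures of the same strain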; conditions: S. cerevisiae rad50 strain growth inhibition, hits give high values
# In short: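 Relative growth inhibition (compound vs vehicle) was measured in yeast with a defined repair-gene alteration.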
# [6] = NCI Yeast Anticancer Drug Screen. Data for the mec2-1 strain (AID 157); conditions: S. cerevisiae mec2-1 strain, hits give high values
# In short: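 Readout is yeast growth inhibition, normalised to vehicle-treated controls, in the mec2-1 strain exposed to compound.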
# [7] = NCI Yeast Anticancer Drug Screen. Data for the rad14 strain (AID 159);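 further: 0% = growth of vehicle-treated control cultures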; conditions: S. cerevisiae rad14 strain growth inhibition, hits give high values
# In short: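 Screen for anticancer potential: a yeast strain altered in DNA damage repair is grown with compound, and reduced growth is quantified against vehicle controls.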
# [8] = NCI Yeast Anticancer Drug Screen. Data for the sgs1 mgt1 strain (AID 161);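 further: 0% = growth of cultures given vehicle only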; conditions: S. cerevisiae sgs1 mgt1 strain, hits give high values
# In short: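 Growth of a repair-deficient yeast mutant was monitored after compound treatment and expressed as inhibition relative to vehicle-treated cultures.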
# [9] = NCI Yeast Anticancer Drug Screen. Data for the CLN2oe strain (AID 163);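 further: 0% = growth of vehicle-only control cultures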; conditions: S. cerevisiae CLN2oe strain, hits give high values
# In short: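 Values reflect how much compound exposure reduced yeast growth, referenced to vehicle-exposed cells. Assay organism is a strain with a defined genetic change affecting cell-cycle control.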
# [10] = NCI Yeast Anticancer Drug Screen. Data for the cln2 rad14 strain (AID 165);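 further: 0% = growth equal to vehicle treated cultures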; conditions: S. cerevisiae cln2 rad14 strain, hits give high values
# In short: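 Relative to vehicle controls, growth inhibition of compound-treated cln2 rad14 yeast was recorded.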
# [11] = NCI Yeast Anticancer Drug Screen. Data for the bub3 strain (AID 167); conditions: S. cerevisiae bub3 mutant strain, hits give high values
# In short: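 Screening used yeast with an engineered genetic alteration affecting cell cycle control. Compound-exposed cultures were compared with vehicle cultures, and reduced growth was taken as inhibition.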
# [12] = NCI Yeast Anticancer Drug Screen. Data for the wt2 strain (AID 169);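 further: 0% = growth of vehicle-treated yeast cultures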; conditions: S. cerevisiae wt2 strain growth inhibition, hits give high values
# In short: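 Values express reduction in yeast growth under compound treatment, referenced to vehicle-treated cells.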
# [13] = NCI Yeast Anticancer Drug Screen. Data for the mlh1 strain (AID 171);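 further: 0% = growth of vehicle-treated control cultures of the same strain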; conditions: S. cerevisiae mlh1 strain growth inhibition, hits give high values
# In short: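 Steps: expose the defined-mutant yeast strain to compound; expose a parallel culture to vehicle; measure growth; express compound effect as inhibition relative to the vehicle culture.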
# [14] = NCI Yeast Anticancer Drug Screen. Data for the sgs1 strain (AID 173);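 further: 0% = growth of vehicle-only control cultures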; conditions: S. cerevisiae sgs1 mutant, hits give high values
# In short: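 Treat defined-mutant yeast with compound; measure growth; calculate inhibition relative to vehicle-treated cells.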
# [15] = NCI Yeast Anticancer Drug Screen. Data for the mlh1 rad18 strain (AID 175); conditions: S. cerevisiae mlh1 rad18 strain growth inhibition, hits give high values
# In short: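 Test agents were incubated with a yeast strain of defined genotype (DNA damage repair defect). Inhibition of growth was derived by comparison with vehicle-exposed cultures.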
# [16] = NCI Yeast Anticancer Drug Screen. Data for the rad18 strain (AID 177); conditions: S. cerevisiae rad18 mutant growth inhibition, hits give high values
# In short: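 A genetically defined yeast mutant impaired in DNA damage repair was treated with test compounds, then its growth was measured against cultures receiving vehicle alone.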
# [17] = at 5.0 µM (retest, dose inferred, filed as 0.5)
# [18] = at 50.0 µM (retest, dose inferred, filed as 5.0)
smiles,measurement,setting,value
CCC(C)COC(=O)c1ccc(N=Cc2ccc(C=Nc3ccc(C(=O)OCC(C)CC)cc3)cc2)cc1 (stereo unspecified),growth inhibition,[1]; at 1.2 µM,-2%
same,growth inhibition,[1]; at 3.7 µM,-3%
same,growth inhibition,[1]; at 11.0 µM,6%
same,growth inhibition,[1]; at 33.0 µM,4%
same,growth inhibition,[1]; at 100.0 µM,13%
same,growth inhibition,[2]; at 1.2 µM,-1%
same,growth inhibition,[2]; at 3.7 µM,-4%
same,growth inhibition,[2]; at 11.0 µM,-2%
same,growth inhibition,[2]; at 33.0 µM,-1%
same,growth inhibition,[2]; at 100.0 µM,3%
same,growth inhibition,[3]; at 1.2 µM,5%
same,growth inhibition,[3]; at 3.7 µM,5%
same,growth inhibition,[3]; at 11.0 µM,16%
same,growth inhibition,[3]; at 33.0 µM,32%
same,growth inhibition,[3]; at 100.0 µM,49%
same,growth inhibition,[4]; at 1.2 µM,1%
same,growth inhibition,[4]; at 3.7 µM,1%
same,growth inhibition,[4]; at 11.0 µM,-4%
same,growth inhibition,[4]; at 33.0 µM,-6%
same,growth inhibition,[4]; at 100.0 µM,6%
same,growth inhibition,[5]; at 1.2 µM,-2%
same,growth inhibition,[5]; at 3.7 µM,-9%
same,growth inhibition,[5]; [17],96% (active)
same,growth inhibition,[5]; at 11.0 µM,-2%
same,growth inhibition,[5]; at 33.0 µM,3%
same,growth inhibition,[5]; [18],96% (active)
same,growth inhibition,[5]; at 50.0 µM,28.8%
same,growth inhibition,[5]; at 100.0 µM,21%
same,growth inhibition,[6]; at 1.2 µM,-3%
same,growth inhibition,[6]; at 3.7 µM,-2%
same,growth inhibition,[6]; [17],13%
same,growth inhibition,[6]; at 11.0 µM,3%
same,growth inhibition,[6]; at 33.0 µM,4%
same,growth inhibition,[6]; [18],13%
same,growth inhibition,[6]; at 50.0 µM,49.6%
same,growth inhibition,[6]; at 100.0 µM,8%
same,growth inhibition,[7]; at 1.2 µM,-1%
same,growth inhibition,[7]; at 3.7 µM,1%
same,growth inhibition,[7]; at 11.0 µM,4%
same,growth inhibition,[7]; at 33.0 µM,2%
same,growth inhibition,[7]; at 100.0 µM,11%
same,growth inhibition,[8]; [17],98% (active)
same,growth inhibition,[8]; [18],98% (active)
same,growth inhibition,[8]; at 50.0 µM,70.3% (active)
same,growth inhibition,[9]; at 1.2 µM,0%
same,growth inhibition,[9]; at 3.7 µM,0%
same,growth inhibition,[9]; at 11.0 µM,6%
same,growth inhibition,[9]; at 33.0 µM,-1%
same,growth inhibition,[9]; at 100.0 µM,0%
same,growth inhibition,[10]; [17],12%
same,growth inhibition,[10]; [18],12%
same,growth inhibition,[10]; at 50.0 µM,41%
same,growth inhibition,[11]; at 1.2 µM,7%
same,growth inhibition,[11]; at 3.7 µM,3%
same,growth inhibition,[11]; [17],3%
same,growth inhibition,[11]; at 11.0 µM,6%
same,growth inhibition,[11]; at 33.0 µM,10%
same,growth inhibition,[11]; [18],3%
same,growth inhibition,[11]; at 50.0 µM,62.1%
same,growth inhibition,[11]; at 100.0 µM,10%
same,growth inhibition,[12]; at 1.2 µM,0%
same,growth inhibition,[12]; at 3.7 µM,-2%
same,growth inhibition,[12]; at 11.0 µM,0%
same,growth inhibition,[12]; at 33.0 µM,2%
same,growth inhibition,[12]; at 100.0 µM,5%
same,growth inhibition,[13]; at 1.2 µM,0%
same,growth inhibition,[13]; at 3.7 µM,3%
same,growth inhibition,[13]; at 11.0 µM,2%
same,growth inhibition,[13]; at 33.0 µM,10%
same,growth inhibition,[13]; at 100.0 µM,19%
same,growth inhibition,[14]; at 1.2 µM,-2%
same,growth inhibition,[14]; at 3.7 µM,-2%
same,growth inhibition,[14]; at 11.0 µM,2%
same,growth inhibition,[14]; at 33.0 µM,7%
same,growth inhibition,[14]; at 100.0 µM,11%
same,growth inhibition,[15]; [17],50%
same,growth inhibition,[15]; [18],50%
same,growth inhibition,[15]; at 50.0 µM,57.1%
same,growth inhibition,[16]; at 1.2 µM,-1%
same,growth inhibition,[16]; at 3.7 µM,-3%
same,growth inhibition,[16]; at 11.0 µM,3%
same,growth inhibition,[16]; at 33.0 µM,13%
same,growth inhibition,[16]; at 100.0 µM,22%
Cc1ccc(S(=O)(=O)Oc2cc(Cl)c(Cl)cc2Cl)cc1,growth inhibition,[1]; at 1.2 µM,-1%
same,growth inhibition,[1]; at 3.7 µM,4%
same,growth inhibition,[1]; at 11.0 µM,9%
same,growth inhibition,[1]; at 33.0 µM,-5%
same,growth inhibition,[1]; at 100.0 µM,17%
same,growth inhibition,[2]; at 1.2 µM,-2%
same,growth inhibition,[2]; at 3.7 µM,-4%
same,growth inhibition,[2]; at 11.0 µM,-7%
same,growth inhibition,[2]; at 33.0 µM,-9%
same,growth inhibition,[2]; at 100.0 µM,-12%
same,growth inhibition,[3]; at 1.2 µM,-1%
same,growth inhibition,[3]; at 3.7 µM,9%
same,growth inhibition,[3]; at 11.0 µM,27%
same,growth inhibition,[3]; at 33.0 µM,28%
same,growth inhibition,[3]; at 100.0 µM,66%
same,growth inhibition,[4]; at 1.2 µM,0%
same,growth inhibition,[4]; at 3.7 µM,-2%
same,growth inhibition,[4]; at 11.0 µM,-6%
same,growth inhibition,[4]; at 33.0 µM,-9%
same,growth inhibition,[4]; at 100.0 µM,-8%
same,growth inhibition,[5]; at 1.2 µM,-2%
same,growth inhibition,[5]; at 3.7 µM,6%
same,growth inhibition,[5]; [17],9%
same,growth inhibition,[5]; at 11.0 µM,11%
same,growth inhibition,[5]; at 33.0 µM,3%
same,growth inhibition,[5]; [18],7%
same,growth inhibition,[5]; at 50.0 µM,-6.5%
same,growth inhibition,[5]; at 100.0 µM,17%
same,growth inhibition,[6]; at 1.2 µM,-1%
same,growth inhibition,[6]; at 3.7 µM,-1%
same,growth inhibition,[6]; [17],-29%
same,growth inhibition,[6]; at 11.0 µM,-5%
same,growth inhibition,[6]; at 33.0 µM,-9%
same,growth inhibition,[6]; [18],-17%
same,growth inhibition,[6]; at 50.0 µM,-21.8%
same,growth inhibition,[6]; at 100.0 µM,-6%
same,growth inhibition,[7]; at 1.2 µM,-4%
same,growth inhibition,[7]; at 3.7 µM,4%
same,growth inhibition,[7]; at 11.0 µM,2%
same,growth inhibition,[7]; at 33.0 µM,-7%
same,growth inhibition,[7]; at 100.0 µM,2%
same,growth inhibition,[8]; [17],23%
same,growth inhibition,[8]; [18],25%
same,growth inhibition,[8]; at 50.0 µM,7.65%
same,growth inhibition,[9]; at 1.2 µM,-2%
same,growth inhibition,[9]; at 3.7 µM,-6%
same,growth inhibition,[9]; at 11.0 µM,-10%
same,growth inhibition,[9]; at 33.0 µM,-18%
same,growth inhibition,[9]; at 100.0 µM,-18%
same,growth inhibition,[10]; [17],4%
same,growth inhibition,[10]; [18],3%
same,growth inhibition,[10]; at 50.0 µM,-9.8%
same,growth inhibition,[11]; at 1.2 µM,1%
same,growth inhibition,[11]; at 3.7 µM,3%
same,growth inhibition,[11]; [17],4%
same,growth inhibition,[11]; at 11.0 µM,3%
same,growth inhibition,[11]; at 33.0 µM,-2%
same,growth inhibition,[11]; [18],40%
same,growth inhibition,[11]; at 50.0 µM,10.2%
same,growth inhibition,[11]; at 100.0 µM,-4%
same,growth inhibition,[12]; at 1.2 µM,1%
same,growth inhibition,[12]; at 3.7 µM,-9%
same,growth inhibition,[12]; at 11.0 µM,-14%
same,growth inhibition,[12]; at 33.0 µM,-9%
same,growth inhibition,[12]; at 100.0 µM,-8%
same,growth inhibition,[13]; at 1.2 µM,1%
same,growth inhibition,[13]; at 3.7 µM,1%
same,growth inhibition,[13]; at 11.0 µM,2%
same,growth inhibition,[13]; at 33.0 µM,-6%
same,growth inhibition,[13]; at 100.0 µM,8%
same,growth inhibition,[14]; at 1.2 µM,-19%
same,growth inhibition,[14]; at 3.7 µM,-14%
same,growth inhibition,[14]; at 11.0 µM,-18%
same,growth inhibition,[14]; at 33.0 µM,0%
same,growth inhibition,[14]; at 100.0 µM,12%
same,growth inhibition,[15]; [17],18%
same,growth inhibition,[15]; [18],53%
same,growth inhibition,[15]; at 50.0 µM,2.3%
same,growth inhibition,[16]; at 1.2 µM,-5%
same,growth inhibition,[16]; at 3.7 µM,-2%
same,growth inhibition,[16]; at 11.0 µM,1%
same,growth inhibition,[16]; at 33.0 µM,-3%
same,growth inhibition,[16]; at 100.0 µM,11%
